Experimental data: PubChem BioAssay (NCI)
Compounds without any hit were thinned out: in the full panel of roughly 79,000, 15% have a hit. Activity calls are given as the source filed them. Rule as the data show it: active = growth inhibition above about 70%; inactive = the rest.

Tests used:
[1] = NCI Yeast Anticancer Drug Screen. Data for the rad52 strain (AID 147);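 also: 0% = growth of vehicle-treated control cultures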; settings: S. cerevisiae rad52 mutant growth inhibition, hits give high values
How it was run: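 Growth of repair-deficient yeast cells was compared between compound-treated and vehicle-treated cultures to give percent inhibition.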

[2] = NCI Yeast Anticancer Drug Screen. Data for the wt1 strain (AID 149);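 also: 0% = growth of vehicle-treated wt1 cultures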; settings: S. cerevisiae wt1 strain (SPY 50644) growth inhibition, hits give high values
How it was run: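 Yeast wt1 strain exposed to compounds; growth inhibition measured relative to vehicle-treated controls.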

[3] = NCI Yeast Anticancer Drug Screen. Data for the rad50EPP+ strain (AID 151);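 also: 0% = growth of vehicle-treated control cultures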; settings: S. cerevisiae rad50 mutant strain, hits give high values
How it was run: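 Measured: growth inhibition of rad50EPP+ yeast. Reference: vehicle-treated controls. Screen uses strains with defined genetic alterations in DNA damage repair or cell cycle control.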

[4] = NCI Yeast Anticancer Drug Screen. Data for the mgt1 strain (AID 153); settings: S. cerevisiae mgt1 mutant growth inhibition, hits give high values
How it was run: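 Compounds were applied to mgt1 mutant yeast, and growth was then compared against vehicle-treated control cultures to give percent inhibition.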

[5] = NCI Yeast Anticancer Drug Screen. Data for the rad50 strain (AID 155);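 also: 0% = growth of vehicle-only cultures of the same strain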; settings: S. cerevisiae rad50 strain growth inhibition, hits give high values
How it was run: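 Yeast carrying a defined DNA repair defect were exposed to test compounds, and growth was compared with vehicle-treated controls to give percent inhibition.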

[6] = NCI Yeast Anticancer Drug Screen. Data for the mec2-1 strain (AID 157); settings: S. cerevisiae mec2-1 strain, hits give high values
How it was run: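 Compounds were applied to mec2-1 yeast cells. Their growth was then compared with that of vehicle-treated cultures to give growth inhibition.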

[7] = NCI Yeast Anticancer Drug Screen. Data for the sgs1 mgt1 strain (AID 161);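 also: 0% = growth of cultures given vehicle only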; settings: S. cerevisiae sgs1 mgt1 strain, hits give high values
How it was run: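 Percent growth inhibition was derived by comparing compound-exposed mutant yeast with vehicle-exposed cultures. The strain carries alterations in DNA damage repair.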

[8] = NCI Yeast Anticancer Drug Screen. Data for the CLN2oe strain (AID 163);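 also: 0% = growth of vehicle-only control cultures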; settings: S. cerevisiae CLN2oe strain, hits give high values
How it was run: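 Cells of an engineered yeast line with disturbed cell-cycle regulation are treated with compound. Inhibition of growth is then calculated relative to the vehicle-treated reference.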

[9] = NCI Yeast Anticancer Drug Screen. Data for the cln2 rad14 strain (AID 165);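 also: 0% = growth equal to vehicle treated cultures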; settings: S. cerevisiae cln2 rad14 strain, hits give high values
How it was run: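 Strain: cln2 rad14 yeast, altered in cell cycle control and DNA damage repair. Read-out: growth inhibition vs vehicle.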

[10] = NCI Yeast Anticancer Drug Screen. Data for the bub3 strain (AID 167); settings: S. cerevisiae bub3 mutant strain, hits give high values
How it was run: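 Compounds were applied to a genetically altered yeast strain carrying a cell-cycle control defect. Growth inhibition was scored against vehicle-treated controls.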

[11] = NCI Yeast Anticancer Drug Screen. Data for the wt2 strain (AID 169);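 also: 0% = growth of vehicle-treated yeast cultures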; settings: S. cerevisiae wt2 strain growth inhibition, hits give high values
How it was run: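 Growth of compound-treated yeast is measured and expressed as inhibition relative to vehicle-only controls.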

[12] = NCI Yeast Anticancer Drug Screen. Data for the mlh1 strain (AID 171);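 also: 0% = growth of vehicle-treated control cultures of the same strain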; settings: S. cerevisiae mlh1 strain growth inhibition, hits give high values
How it was run: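 Test agents were incubated with yeast bearing a defined DNA damage repair or cell cycle control alteration; values are growth inhibition normalised to vehicle-treated cultures.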

[13] = NCI Yeast Anticancer Drug Screen. Data for the sgs1 strain (AID 173);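 also: 0% = growth of vehicle-only control cultures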; settings: S. cerevisiae sgs1 mutant, hits give high values
How it was run: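 Strain with an altered DNA repair or cell cycle pathway exposed to compound. Growth then measured. Value = inhibition versus vehicle control.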

[14] = NCI Yeast Anticancer Drug Screen. Data for the mlh1 rad18 strain (AID 175); settings: S. cerevisiae mlh1 rad18 strain growth inhibition, hits give high values
How it was run: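 A repair-deficient yeast strain is exposed to test compound, and growth is scored relative to vehicle-treated controls.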

[15] = NCI Yeast Anticancer Drug Screen. Data for the rad18 strain (AID 177); settings: S. cerevisiae rad18 mutant growth inhibition, hits give high values
How it was run: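 DNA-repair-defective yeast; compound treatment; growth inhibition scored against vehicle.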

[16] = at 5.0 µM (retest, dose inferred, filed as 0.5)
[17] = at 50.0 µM (retest, dose inferred, filed as 5.0)

Measured: growth inhibition

C=C1CCC(O)C/C1=C/C=C1\CCCC2(C)C1CCC2C(C)CCCC(C)C (stereo not drawn)
inactive: [1]; at 1.2 µM -22% | [1]; at 3.7 µM -3% | [1]; at 11.0 µM -11% | [1]; at 33.0 µM 4% | [1]; at 100.0 µM 49% | [2]; at 1.2 µM -26% | [2]; at 3.7 µM -16% | [2]; at 11.0 µM -12% | [2]; at 33.0 µM -15% | [2]; at 100.0 µM 4% | [3]; at 1.2 µM -16% | [3]; at 3.7 µM -20% | [3]; at 11.0 µM -22% | [3]; at 33.0 µM -8% | [4]; at 1.2 µM -21% | [4]; at 3.7 µM -15% | [4]; at 11.0 µM -7% | [4]; at 33.0 µM -21% | [4]; at 100.0 µM 52% | [5]; at 1.2 µM -18% | [5]; at 3.7 µM -9% | [5]; [16] 13% | [5]; at 11.0 µM 5% | [5]; at 33.0 µM 0% | [5]; at 50.0 µM 51.8% | [5]; at 100.0 µM 30% | [6]; at 1.2 µM -40% | [6]; at 3.7 µM -25% | [6]; [16] 12% | [6]; at 11.0 µM -18% | [6]; at 33.0 µM 2% | [6]; at 50.0 µM -9.05% | [6]; at 100.0 µM -15% | [7]; [16] 6% | [7]; [17] 57% | [7]; at 50.0 µM 54.9% | [8]; at 1.2 µM -11% | [8]; at 3.7 µM 8% | [8]; at 11.0 µM 2% | [8]; at 33.0 µM 6% | [8]; at 100.0 µM 39% | [9]; [16] 9% | [9]; [17] 19% | [9]; at 50.0 µM 4.95% | [10]; at 1.2 µM -25% | [10]; at 3.7 µM -23% | [10]; [16] 9% | [10]; at 11.0 µM -27% | [10]; at 33.0 µM -13% | [10]; [17] 69% | [10]; at 50.0 µM 24.1% | [10]; at 100.0 µM 7% | [11]; at 1.2 µM -8% | [11]; at 3.7 µM -14% | [11]; at 11.0 µM -18% | [11]; at 33.0 µM -27% | [11]; at 100.0 µM 22% | [12]; at 1.2 µM -24% | [12]; at 3.7 µM -26% | [12]; at 11.0 µM -26% | [12]; at 33.0 µM -5% | [12]; at 100.0 µM 18% | [13]; at 1.2 µM -23% | [13]; at 3.7 µM -6% | [13]; at 11.0 µM -25% | [13]; at 33.0 µM -13% | [13]; at 100.0 µM 35% | [14]; [16] 11% | [15]; at 1.2 µM -10% | [15]; at 3.7 µM -6% | [15]; at 11.0 µM -8% | [15]; at 33.0 µM 13% | [15]; at 100.0 µM 34%
active: [3]; at 100.0 µM 73% | [5]; [17] 84% | [6]; [17] 94% | [14]; [17] 93% | [14]; at 50.0 µM 82.9%
